# Screening results as filed in PubChem BioAssay.
# Most compounds without a hit are left out; they make up all but 2.6% or so of the library.
# Cruzain Triton: qHTS Assay for Promiscuous and Specific Inhibitors of Cruzain (with detergent); 200,000 tested, 0.43% active; Cruzipain (Trypanosoma cruzi), P25779; AID 1478, 2009; Potency, µM, for the others: max response, negative = inhibition, actives largely listed as inhibitors; purified cruzain, Z-FR-AMC fluorescence, 0.01% Triton;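 also: plate controls were neutral wells for no effect and buffer without enzyme for full effect; nearly all actives have a fitted effect of over 40% in size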
# Target sequence (P25779 123-467 limits assumed): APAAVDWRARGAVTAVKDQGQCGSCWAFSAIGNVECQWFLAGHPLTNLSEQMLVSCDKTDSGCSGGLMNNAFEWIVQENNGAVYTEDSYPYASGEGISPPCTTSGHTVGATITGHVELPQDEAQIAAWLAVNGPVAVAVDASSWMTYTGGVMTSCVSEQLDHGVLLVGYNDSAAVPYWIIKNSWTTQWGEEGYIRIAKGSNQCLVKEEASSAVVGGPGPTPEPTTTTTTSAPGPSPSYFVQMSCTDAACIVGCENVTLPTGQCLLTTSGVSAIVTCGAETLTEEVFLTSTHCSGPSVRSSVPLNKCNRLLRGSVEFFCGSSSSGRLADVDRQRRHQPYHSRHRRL
#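 15 min RT preincubation of 1.5 nM cruzain with compound, then 2 uM Z-FR-AMC added; kinetic AMC fluorescence, 60 s delta. Triton X-100 0.01%, pH 5.5.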
# Cruzain noTriton: qHTS Assay for Promiscuous and Specific Inhibitors of Cruzain (without detergent) | AID 1476, 2009 | Cruzipain (Trypanosoma cruzi), P25779 | Potency, µM, without a hit: max response, negative = inhibition, hits mostly inhibitors | 200,000 tested, 2.3% active | purified cruzain, Z-FR-AMC fluorescence, no detergent;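 also: plate controls were enzyme without inhibitor for no effect and buffer without enzyme for full effect; nearly all actives have a fitted effect of over 40% in size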
#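 Detergent-free condition (0.00005% Triton X-100) in acetate buffer pH 5.5 with DTT. 1.5 nM enzyme and compound were pre-mixed 15 min, then 2 uM Z-FR-AMC substrate added; reaction progress from fluorescence change between first and third reads (60 s).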
# * hit, by the source's call; ? = inconclusive; ! = a repeat was not active. Calls follow the shape of the dose curve; as a rule, active = well fitted curve in the direction sought with a large enough effect; inconclusive = small, poorly fitted or top-dose-only effect, or another doubt; inactive = no such curve, though single readings can be large; an effect the other way counts as inactive or inconclusive. Potency is read from the fitted curve at half-maximal effect.
SMILES,Cruzain Triton,Cruzain noTriton
CC(C)C(=O)Nc1ccc(N2CCCC2)cc1,-6%,-8%
O=C(CSc1ncc2c(n1)-c1cc(Cl)ccc1N(Cc1ccccc1F)S2(=O)=O)Nc1cccc(C(F)(F)F)c1,-1%,16µM*
COc1ccc(NC(=O)CCCOc2cc(=O)n(C)c3ccccc23)c(OC)c1,-3%,?
Cc1ccc(NC(=O)CCCn2c(=O)c3cccn3c3cccnc32)c(Cl)c1,-2%,-4%
Cc1cccc(C(=O)Nc2nnc(S(=O)(=O)N(C)Cc3ccc(Cl)cc3)s2)c1,-5%,?
Cc1c(C)n(Cc2ccccc2)c2ccc(C(=O)NCc3ccco3)cc12,-5%,?
Cc1sc(NC(=O)/C=C/c2ccc(C(C)C)cc2)c(C#N)c1C,1%,25µM*
CCOc1ccccc1NC(=O)C1CCN(S(=O)(=O)c2ccc3[nH]c(=O)ccc3c2)CC1,-3%,10%
COc1ccccc1CNc1nc(-c2ccco2)nn1S(=O)(=O)c1ccc2ccccc2c1,-1%,?
COc1ccc(/C=C2\SC(=S)N(CC(=O)Nc3nnc(C)s3)C2=O)cc1,-14%,16µM*
CCc1cc2c(-c3ccccc3)cc(=O)oc2c(CN2CCOCC2)c1O,-6%,4%
COc1ccc(N2C(=O)CSC23C(=O)N(Cc2ccc(C)cc2)c2ccccc23)cc1Cl (stereo unspecified),-5%,?
CCc1ccc(NC(=O)CCn2c(-c3ccc(OC)cc3)cc(C(C)=O)c2C)cc1,-7%,6%
O=C1N=c2ccccc2=C1c1sc(=S)n(CC2CCCO2)c1O (stereo unspecified),8%,-13%
COC(=O)c1c(NC(=O)CSc2nc3ccccc3c(=O)n2Cc2ccco2)sc(C)c1C,-2%,25µM*
Cc1cccc(NC(=S)N(Cc2cccs2)Cc2cc3cc(C)cc(C)c3[nH]c2=O)c1,-3%,25µM*
CCOc1ccc(C2C(C#N)=C(N)SC(N)=C2C#N)c(OCC)c1,-11%,-1%
O=C(Nc1nnc(S(=O)(=O)N2CCc3ccccc32)s1)c1ccccc1Cl,-1%,-7%
Cc1cc(C)c(C)c(OCC(=O)Nc2ccc(S(=O)(=O)Nc3nc(C)cc(C)n3)cc2)c1,-9%,?
Cc1ccccc1NC(=O)Cn1c(=O)n(Cc2ccc3c(c2)OCO3)c(=O)c2ccc(C(=O)NC3CCCCC3)cc21,-1%,-14%
CCCCOc1ccc(S(=O)(=O)Nc2ccc(-c3ccc(N4CCCCC4)nn3)cc2)cc1,-5%,32µM*
COc1ccc2nc(NC(=O)C3CCN(S(=O)(=O)c4cccs4)CC3)sc2c1,-1%,?
CCOc1ccc(C(=O)NCC(c2ccc3c(c2)OCO3)N2CCOCC2)cc1 (stereo unspecified),1%,5%
CCOC(=O)C1CCCN(C(=O)c2ccc3c(c2)N(Cc2ccccc2F)C(=O)c2ccccc2S3=O)C1 (stereo unspecified),2%,12%
Cc1ccc2nc(N3CCN(C(=O)C4COc5ccccc5O4)CC3)sc2c1 (stereo unspecified),-7%,6%
SMILES,Cruzain Triton,Cruzain noTriton
Oc1c(C(c2ccc(F)cc2)N2CCOCC2)sc2nc(-c3ccco3)nn12 (stereo unspecified),0%,-4%
O=C(Nc1c(C(=O)Nc2cccc(C(F)(F)F)c2)oc2ccccc12)c1cc(=O)c2ccccc2o1,-3%,2%
COc1cccc(CNC(=O)C(CC(C)C)NS(=O)(=O)c2ccc3c(c2)oc(=O)n3C)c1 (stereo unspecified),-3%,1%
N#CCC(=N)N1CCN(c2cccc(Cl)c2)CC1,0%,13µM*
COc1cccc(CNC(=O)C2CCN(S(=O)(=O)c3c(C)noc3/C=C/c3cccs3)CC2)c1,-3%,-15%
COc1ccc(NC(=O)CC2C(=O)N(c3ccc(F)cc3)C(=O)N2Cc2ccc3c(c2)OCO3)cc1 (stereo unspecified),-1%,-1%
O=C(Cn1c(=O)n2nc(-c3cccc(F)c3)nc2c2ccccc21)N1CCN(c2ccc(F)cc2)CC1,0%,14%
O=C(Nc1ccc(O)c(-c2nc3ccccc3s2)c1)c1cccs1,-2%,?
Cc1sc(NC(=S)NC(=O)c2ccc(C(C)(C)C)cc2)c(C#N)c1C,1%,10µM*
Brc1ccc(-c2nc3ccccn3c2Nc2ccc3c(c2)OCCO3)o1,-24%,?
Cc1cc(C)c(C#N)c(OCC(=O)c2ccccc2)n1,-6%,-6%
CCOC(=O)Cn1nnnc1CN(Cc1ccc(OC)cc1)Cc1cc2cc(C)ccc2[nH]c1=O,-8%,?
CCOC(=O)CC1C(=O)NCCN1C(=O)c1cc2c(=O)n3ccccc3nc2s1 (stereo unspecified),22µM*,0%
Cc1ccc(CCNC(=O)c2cc3c(s2)-c2ccccc2OC3)cc1,-2%,13µM*
COc1ccc(/C=C/C(=O)Nc2ccc(OC)cc2[N+](=O)[O-])cc1,-2%,-7%
CCOC(=O)[C@H](CCc1ccccc1)N[C@@H](C)C(=O)N1[C@H](C(=O)O)C[C@H]2CCC[C@@H]21,-3%,-10%
Cc1ccc(C)c(NC(=O)c2ccc3c(O)c(S(=O)(=O)c4ccc(Cl)cc4)c(=O)[nH]c3c2)c1,-3%,4%
Cc1ccc2c(c1)c1c(c(=O)n(-c3cccc(Cl)c3)c(=O)n1CC(=O)Nc1c(C)cccc1C)n2C,0%,-8%
CC(C)(C)c1cc[n+](/C(C(=S)NC2CC2)=C(/[O-])c2ccc(Cl)s2)cc1,-10%,-5%
CN1CCN(C(=O)C(=O)Nc2c3c(nn2-c2ccc(F)cc2)CSC3)CC1,2%,1%
COc1cccc(OC)c1C(=O)Nc1nc2c(s1)CCc1ccccc1-2,0%,7%
O=C(CN1C(=O)NC2(CCc3ccccc3C2)C1=O)Nc1ccc(Cl)cc1F (stereo unspecified),-2%,-7%
CCN(C(=O)Cn1ncc2c(=O)oc3ccc(C)cc3c21)c1cc(OC)ccc1OC,-4%,8%
COc1cccc(-n2nnnc2SCC(=O)Nc2nc3c(s2)CCCC3)c1,-6%,25µM*
CCc1ccc(CNC(=O)c2ccc(NC(=O)N3CCCCc4ccccc43)cc2)cc1,-1%,4%
SMILES,Cruzain Triton,Cruzain noTriton
O=C(N/N=C/CCc1ccccc1)c1ccc(CN2c3cccc4cccc(c34)S2(=O)=O)cc1,-1%,?
C=CCn1cc(/C=N\NC(=O)c2cc3c(ccc4ccccc43)o2)c2ccccc21,0%,16µM*
Cc1ccccc1CS(=O)(=O)c1nnc([C@H](Cc2ccccc2)NC(=O)OC(C)(C)C)o1,14µM*,?
O=C(Cc1ccc(Cl)cc1)NCC(c1cccs1)S(=O)(=O)c1ccc(F)cc1 (stereo unspecified),-5%,3%
O=C(COC(=O)[C@H](Cc1c[nH]c2ccccc12)NC(=O)c1ccc(Cl)cc1)Nc1ccc2c(c1)OCO2,3.5µM*,20µM*
CCC1(c2ccc(F)cc2)NC(=O)N(CC(=O)Nc2ccc(-c3nc4ccc(C)cc4s3)cc2)C1=O (stereo unspecified),-11%,13µM*
O=C(N/N=C/c1ccc([N+](=O)[O-])o1)c1cc(-c2cccc(Br)c2)nc2ccccc12,-3%,?
COc1ccc(Cn2c(O)c(C=Nc3ccc(C)cc3)c3ccccc3c2=O)cc1,0%,13µM*
c1ccc(-c2ccc(Oc3cc(N4CCOCC4)nc(-c4ccccc4)n3)cc2)cc1,4%,10µM*
COc1ccc(C)cc1NC(=O)CSc1ncc2c(n1)-c1ccc(Cl)cc1N(Cc1ccccc1)S2(=O)=O,-2%,3.2µM*
O=C(CSc1nc2c([nH]c3ccccc32)c(=O)n1-c1ccccc1)Nc1ccc2c(c1)OCCO2,-5%,25µM*
CC(C)(C)c1ccc(C(=O)NC(Cc2c[nH]c3ccccc23)C(=O)OCC(=O)c2ccc(Cl)cc2)cc1 (stereo unspecified),-4%,25µM*
CCC(C)NS(=O)(=O)c1ccc(N2CCCCS2(=O)=O)cc1 (stereo unspecified),1%,6%
Nc1c(S(=O)(=O)O)cc(S(=O)(=O)O)c2ccc(N=Nc3ccccc3)c(O)c12,0%,-7%
C/C(=N\NC(=O)CNC(=O)C(c1ccccc1)c1ccccc1)c1ccccc1,5%,13µM*
